Only some compounds are listed: those with a hit (about 3.1% of all), similar ones and a draw of the others.
BoNT A protease: blocks Botulinum neurotoxin A light chain protease | multiplex microsphere protease substrate cleavage, flow cytometry | inhibition, % at 10 µM | 0.17% of 360,000 active; note: plate controls were buffer without enzyme for full effect and enzyme alone for no effect
SSB-PriA inh: K. pneumoniae PriA-SSBct interaction inhibition; AlphaScreen SSBct-PriA binding, biotinylated peptide; inhibition, % at 33 µM; 0.6% of 430,000 active; in the data active = inhibition mostly above about 37%, no sharp cut-off; inactive = mostly below about 20%;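 note: plate controls were negative control peptide for no effect and reference peptide for full effect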
BoNT-F LC inh: blocks Botulinum neurotoxin F light chain protease. Multiplex microsphere protease cleavage assay, flow cytometry. inhibition, % at 10 µM. 0.22% of 360,000 active. AID 588497; in the data active = inhibition above about 35%, passing the limit was not always enough; inconclusive = no clear call, values can overlap the other calls; note: plate controls were buffer without enzyme for full effect and enzyme alone for no effect
Autofluor counter: compound fluorescence in toxin protease inhibitor counterscreen. compound autofluorescence counterscreen, microsphere flow cytometry; active compounds read high. fluorescence intensity (test concentration not listed). 3.1% of 360,000 active. AID 624483; in the data active = fluorescence intensity above about 16000; inconclusive = no clear call, values can overlap the other calls
Anthrax LF prot: inhibitors of Bacillus anthracis lethal factor protease | P15917 | multiplex microsphere protease cleavage assay, LF | inhibition, % at 10 µM | 0.12% of 360,000 active | AID 588501; note: plate controls were buffer without enzyme for full effect and enzyme alone for no effect
* marks the source's active call; other numbers are inactive results; ? = inconclusive; . = no result given; ! = not confirmed by another sample. Cut-off read from the data, not from the text of the source, unless noted: active = inhibition above about 30%; inconclusive = no clear call, values can overlap the other calls; inactive = below that.

SMILES	BoNT A protease	SSB-PriA inh	BoNT-F LC inh	Autofluor counter	Anthrax LF prot
Cn1c(C(=O)c2ccccc2[N+](=O)[O-])nc2ccccc21	-1	39*!	-3	3884	11
CCN1CCN(C(=O)c2ccccc2N(Cc2ccccc2)S(C)(=O)=O)CC1	2	-5	1	21470*	0
COc1cc(S(=O)(=O)n2ccnc2C)ccc1F	.	-3	.	.	.
Cc1cc2c(O)c(-c3ccccc3)c3sc(=O)oc3c2cc1C	.	4	.	.	.
CCOC(=O)c1ccc(NC(=O)C2CCCO2)cc1 (stereo not given)	-1	-6	-9	4299	1
COc1ccccc1N1CCN(S(=O)(=O)c2ccc(Br)s2)CC1	2	-11	-2	22653*	-3
CCN(c1cccc(C)c1)c1ncnc(N)c1[N+](=O)[O-]	.	20	.	.	.
CC(C)C(=O)Nc1cccc(C(=O)NCc2ccc(S(N)(=O)=O)cc2)c1	7	-6	12	18546*	-16
COc1ccc([C@@H]2Sc3cc(OC)ccc3N(CCN(C(C)C)C(C)C)C(=O)[C@H]2OC(C)=O)cc1	3	-19	5	20962*	-4
Cc1ccc(S(=O)(=O)CCC(=O)N2CCN(c3ccc(Cl)cc3)CC2)cc1	-2	-8	-3	17240*	-2
Cc1ccc(S(=O)(=O)CCC(=O)OCC(=O)N2CC(=O)Nc3ccccc32)cc1	-1	-13	-3	22432*	-6
CC(=O)Nc1ccc2scnc2c1	.	4	.	.	.
COc1ccc2nc(NC(=O)CCN3C(=O)c4ccccc4C3=O)sc2c1	?	-6	-3	16754*	0
Cc1cc(C)n(-c2ccc(C(=O)OCC(=O)Nc3ccc(Cl)c(S(=O)(=O)N(C)C)c3)cc2)n1	?	1	-7	25627*	-2
O=C(Nc1cc(-n2cncn2)ncn1)C1CCCN(c2ccc(-c3ccco3)nn2)C1 (stereo not given)	.	-9	.	.	.
O=C1NC(=S)/C(=C/c2cc(Br)ccc2O)S1	.	25	.	.	.
Cc1cccc(CN2CCc3c([nH]c4ccccc34)C2)c1	2	-3	-2	4883	-6
CC(Oc1ccc2c(c1)OCO2)C(=O)NCCn1nc(-c2cccs2)ccc1=O (stereo not given)	.	0	.	.	.
CC(C)(C)c1ccc(Cn2cnc(-c3ccc([N+](=O)[O-])cc3)c2)cc1	3	7	20	8625	1
COc1cccc(NC(=S)NCc2ccc3c(c2)cc(C)n3C)c1	54*	24	-121	2002	-84
CCCOc1ccc(C(CC)=NNC(=O)C2(C)CC2(Br)Br)cc1 (stereo not given)	.	-8	.	.	.
COc1ccc(C)cc1Nc1n[n+](-c2ccccc2)c(-c2c(OC)ccc3ccccc23)s1	0	28	-28	3659	-4
Cc1nn(-c2ccccc2)c(C)c1C(=O)OCC(=O)NC12CC3CC(CC(C3)C1)C2	2	-3	2	22484*	-1
CCCN1CCCc2cc(CCNC(=O)c3ccc(F)cc3)ccc21	.	23	.	.	.
O=c1c2ccccc2[nH]c2ccc(F)cc12	-1	-20	-6	4010	-1
SMILES	BoNT A protease	SSB-PriA inh	BoNT-F LC inh	Autofluor counter	Anthrax LF prot
Cc1ccc2sc(N(CCN(C)C)C(=O)c3ccc4ccccc4c3)nc2c1C	-2	45*!	1	4483	-2
Cc1c(Cl)c(C(=O)NC2C3CC4CC(C3)CC2C4)nn1C (stereo not given)	?	1	0	21785*	-5
Cc1ccc(S(=O)(=O)NCCOc2ccc3nnc(-c4cccc(F)c4)n3n2)cc1C	.	4	.	.	.
COc1cc(CNCCCc2ccc(C(F)(F)F)cc2)cc(OC)c1OC	.	-17	.	.	.
Cc1ccc(=O)n(C(C(=O)NCc2ccco2)C(=O)c2ccc(F)cc2)c1 (stereo not given)	0	-4	0	22339*	-1
COc1ccc(CCNS(=O)(=O)CCCOc2ccc3c(c2)OCO3)cc1	.	9	.	.	.
CCN(C(=O)c1cccs1)c1nc(-c2ccc(OC)cc2)cs1	0	-13	-1	4143	-3
CCOC(=O)CC(=O)CSc1ccc2nnc(-c3ccccn3)n2n1	.	64	.	.	.
CC(=NNC(=O)C(C)Oc1ccc([N+](=O)[O-])cc1)c1ccccn1 (stereo not given)	.	48*	.	.	.
O=C(NCC[C@H](O)c1ccccc1)C1(c2cccs2)CCCC1	.	-15	.	.	.
O=C(Nc1ccc(O)cc1)c1cc(S(=O)(=O)N2CCCC2)ccc1Cl	6	-6	10	20180*	0
CCOC(=O)N1CCN(c2c(-c3ccccc3)c3cc(Cl)ccc3[nH]c2=O)CC1	0	0	9	7826	0
Cc1ccc(C2CC(=O)Nc3n[nH]c(C)c32)cc1 (stereo not given)	.	-7	.	.	.
C=CCOc1nc2c(c(=O)n(C)c(=O)n2C)n1Cc1ccccc1Cl	6	-6	7	20534*	-6
COc1ccc(C(=O)N2CCN(Cc3cc(OC)c(O)c(OC)c3)CC2)cc1OC	0	-2	-4	6787	-2
CC(Cc1ccccc1)NC(=O)C1(c2ccccc2)CCOCC1 (stereo not given)	?	-3	-1	22824*	-2
O=C(c1ccc(-n2cccc2)cc1)N1C2C=CCC1CC2 (stereo not given)	.	10	.	.	.
COC(=O)c1ccccc1NC(=O)c1ccco1	0	-29	4	2121	0
CCCCn1c(-c2ccoc2C)n[nH]c1=S	-1	-1	-2	23012*	-2
COC(=O)c1ccc(Cn2c(-c3nnc(C(C)C)o3)cc3ccccc32)cc1	.	-13	.	.	.
CC1CCN(S(=O)(=O)c2ccc(NC(=O)CSc3nnnn3C)cc2)CC1	-1	-6	-1	23542*	2
CCS(=O)(=O)c1ccc2oc(SCC(=O)NCCc3ccccc3)nc2c1	0	4	0	3352	0
COc1cc(Cl)c(C)cc1NC(=O)c1ccccc1Cl	.	-9	.	.	.
CCCCN=C[C@]12CCC(O)CC1(O)CCC1[C@@H]2CC[C@]2(C)[C@H](C3C=CC(=O)O3)CCC12O (stereo not given in full)	1	66*	6	3584	3
CCn1c(CNC(=O)c2ccccc2F)nnc1SCC(=O)NC1CCCCC1	0	-4	-3	2241	-2
SMILES	BoNT A protease	SSB-PriA inh	BoNT-F LC inh	Autofluor counter	Anthrax LF prot
COc1cccc(N2C(=O)CC(=O)NC2=O)c1	-1	-16	-1	23335*	-1
N#Cc1nc(-c2ccco2)oc1N1CCOCC1	0	-10	2	10103	2
NC(=O)c1ccsc1NC(=O)C1CCCN1S(=O)(=O)c1ccc(Cl)cc1 (stereo not given)	0	-2	0	20384*	-1
COc1ccc(-c2cc3ccccc3oc2=O)cc1NC(=O)c1ccc(Br)o1	0	-13	3	2867	-2
COc1ccc(Oc2nc3ccccc3nc2C(F)(F)F)cc1	-2	-16	-4	23577*	-2
CC(=NNc1ccc(S(=O)(=O)N2CCOCC2)cc1[N+](=O)[O-])C(C)C	.	46*	.	.	.
O=C(c1ccno1)N1CCN(c2nc3ccc(Br)cc3s2)CC1	.	4	.	.	.
Cc1cc(/C(=N/O)C(C)(C)NO)ccc1Cl	1	.	-4	22038*	-1
COCCCNC(=O)c1c(NC(=O)c2ccccc2Cl)n(Cc2ccccc2)c2nc3ccccc3nc12	?	-4	10	18554*	12
CCOc1cc(-c2nc3ccccn3c2NCC2CCCO2)ccc1O (stereo not given)	-9	-20	-9	22229*	3
